The record followed here is PubChem BioAssay AID588511 (Johns Hopkins Ion Channel Center, 2011).

Screen size: about 310,000 compounds; about 3,600 (1.2%) were called active.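 How the source made its calls: active means ratio plate-corrected score three or more library SD toward inhibition, starting fluorescence score within five deviations; inactive means the rest.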 What follows is part of a selection rich in actives, with near analogues and random picks from the rest.

For the experiment, the target named is Anoctamin-1 (Mus musculus) (UniProt Q8BHY3). The experiment can be described thus: TMEM16A chloride channel inhibitors, primary screen, cell-based, HTS (AID 588511).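 On normalized B-score (activity score, 25-100; higher = stronger inhibition): score derived from kinetic fluorescence span divided by baseline fluorescence per well.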 To be noted: HEK293 TMEM16A/YFP iodide influx fluorescence, ionomycin; at 10 µM.
Chain of Anoctamin-1 (Mus musculus) (Q8BHY3 whole entry, looked up): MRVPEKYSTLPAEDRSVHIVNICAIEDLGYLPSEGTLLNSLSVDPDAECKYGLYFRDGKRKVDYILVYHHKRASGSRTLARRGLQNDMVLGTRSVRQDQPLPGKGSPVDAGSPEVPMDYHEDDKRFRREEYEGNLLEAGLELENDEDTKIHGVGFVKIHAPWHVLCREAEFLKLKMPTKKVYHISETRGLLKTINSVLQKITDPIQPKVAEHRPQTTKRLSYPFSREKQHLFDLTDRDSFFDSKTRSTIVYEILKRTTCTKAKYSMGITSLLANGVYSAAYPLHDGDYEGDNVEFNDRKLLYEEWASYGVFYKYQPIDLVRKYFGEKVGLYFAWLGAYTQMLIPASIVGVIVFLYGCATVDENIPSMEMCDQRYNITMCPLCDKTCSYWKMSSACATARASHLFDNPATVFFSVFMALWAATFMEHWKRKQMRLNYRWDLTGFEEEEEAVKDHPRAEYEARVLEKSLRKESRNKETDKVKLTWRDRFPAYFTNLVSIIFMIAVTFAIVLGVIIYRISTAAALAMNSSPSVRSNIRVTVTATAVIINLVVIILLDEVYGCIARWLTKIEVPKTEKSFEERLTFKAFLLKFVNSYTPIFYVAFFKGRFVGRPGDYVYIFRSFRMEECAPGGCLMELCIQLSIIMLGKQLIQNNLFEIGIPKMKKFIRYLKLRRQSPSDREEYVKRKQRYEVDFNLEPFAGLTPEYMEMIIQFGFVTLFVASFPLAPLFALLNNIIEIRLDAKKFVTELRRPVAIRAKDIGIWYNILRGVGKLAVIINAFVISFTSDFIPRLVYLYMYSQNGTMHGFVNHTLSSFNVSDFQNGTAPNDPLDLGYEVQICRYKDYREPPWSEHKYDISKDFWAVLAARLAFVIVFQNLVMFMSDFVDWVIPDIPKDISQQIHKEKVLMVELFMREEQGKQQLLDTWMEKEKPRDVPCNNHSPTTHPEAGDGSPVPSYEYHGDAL
Regarding `CC(C)C(=O)Nc1cccc(NC(=S)NC(=O)C(c2ccccc2)c2ccccc2)c1`, the normalized B-score (activity score, 25-100; higher = stronger inhibition) result was “inactive”. Regarding `Cc1c(C(=O)Nc2ccccn2)oc2ccc(Br)cc12`, the normalized B-score (activity score, 25-100; higher = stronger inhibition) result was “inactive”. Take `COc1ccc(CCC(=O)c2ccc(OC)cc2)cc1`: the normalized B-score (activity score, 25-100; higher = stronger inhibition) is 100 (active). Take `Cc1ccc(OCC(=O)Nc2ccc3oc(=O)ccc3c2)cc1C`: the normalized B-score (activity score, 25-100; higher = stronger inhibition) entry is “inactive”. For `Cc1ccc(NC(=O)CN2C(=O)NC(C)(c3ccc(Cl)cc3)C2=O)c(Br)c1` (centres undefined) the value was “inactive”; for `N#CCSc1nc2c(c(=O)n1Cc1ccccc1)C1(CCCC1)Cc1ccccc1-2`, “inactive”; for `O=C(/C=C/Nc1ccc(S(=O)(=O)Nc2cnc3ccccc3n2)cc1)c1cccnc1`, “inactive”. The entry for `O=C(/C=C/c1ccco1)NC(=S)N1CCCCC1` is “inactive”; for `O=C(NC1CCC(O)CC1)c1ccccc1OCc1ccc(F)cc1` (centres undefined) it is “inactive”; for `CCOC(=O)c1cc2cc(-c3c(C(=O)OCC)oc4cc(O)cc(O)c4c3=O)ccc2o1` it is 100 (active). The entry for `CC(C)COc1ccc(C(=O)OCC(=O)NCCC2=CCCCC2)cc1` is “inactive”; for `Cc1cccc(N)c1SC1CCCCC1O` (centres undefined) it is “inactive”. Turning to `COc1cc(NC(=O)c2ccccc2NS(=O)(=O)c2ccc(Cl)s2)cc(OC)c1`, the normalized B-score (activity score, 25-100; higher = stronger inhibition) was 100 (active).

For the compound `COc1cccc(C(=O)NCCS(=O)(=O)NCC2CCCO2)c1` (centres undefined), the normalized B-score (activity score, 25-100; higher = stronger inhibition) entry was “inactive”. For `Cc1ccc2cc(C)c(N3CCN(c4ccc(F)cc4)CC3)nc2c1` the value was “inactive”.

For `OC(c1ccccc1)C(CN1CCOCC1)c1ccccc1` (centres undefined), the normalized B-score (activity score, 25-100; higher = stronger inhibition) result was “inactive”. For `CC(OC(=O)c1ccc(-n2cnnn2)cc1)C(=O)NCc1ccccc1` (centres undefined) the value was “inactive”; for `COc1cccc(NC(=O)c2ccc(S(=O)(=O)N(C)C)cc2)c1`, “inactive”. The entry for `O=C(CSc1nnc(-c2cccnc2)n1Cc1ccco1)c1ccc(Cl)c(Cl)c1` is “inactive”. `C=C(C)C(=O)Nc1cccc(C(C)=O)c1`: the normalized B-score (activity score, 25-100; higher = stronger inhibition) entry is “inactive”. With `O=C(OCC1O[C@@H](OC(=O)c2cc(O)c(O)c(O)c2)[C@@H](OC(=O)c2cc(O)c(O)c(O)c2)[C@@H](OC(=O)c2cc(O)c(O)c(O)c2)[C@@H]1OC(=O)c1cc(O)c(O)c(O)c1)c1cc(O)c(O)c(O)c1` (some centres undefined), the normalized B-score (activity score, 25-100; higher = stronger inhibition) entry is “inactive”.

`O=C(Nc1cccc(Cl)c1Cl)c1ccccc1NC(=O)C1CC=CCC1C(=O)O` (centres undefined): the normalized B-score (activity score, 25-100; higher = stronger inhibition) entry was “inactive”. For `CCOc1ncccc1C(=O)N(C)CC(=O)Nc1ccc(F)cc1` the value was “inactive”; for `CC(C)(C)C1CCC(C(=O)Nc2cccnc2)CC1` (centres undefined), “inactive”; for `CC(Oc1ccc2ccccc2c1)C(=O)NNC(=S)NC(=O)c1ccco1` (centres undefined), 100 (active). For `COc1ccccc1CNC(=O)CNC(=O)c1cn(-c2ccccc2OC)c(=O)c2ccccc12` the value was “inactive”. As to `Cc1c(C(=O)OC(C)C)sc(NC(=O)c2cccnc2)c1C#N`, the normalized B-score (activity score, 25-100; higher = stronger inhibition) is 100 (active). The entry for `COc1ccc(OC)c(NC(=O)CN(C)CCOc2ccc(Br)cc2)c1` is “inactive”. For `O=C(Cc1cccs1)NCc1cccc(C(F)(F)F)c1` the value was “inactive”; for `CCCCSc1nnc2c(n1)OC=Nc1ccccc1-2`, “inactive”. Turning to `CCC(=O)Nc1nc2ccccc2n1Cc1ccccc1C`, the normalized B-score (activity score, 25-100; higher = stronger inhibition) entry was “inactive”.

As to `CC1Cc2ccccc2N1S(=O)(=O)c1ccc(Cl)nc1` (centres undefined), the normalized B-score (activity score, 25-100; higher = stronger inhibition) result is “inactive”.

In the case of `S=C(NCCc1ccccc1)Nc1ccccc1`, the normalized B-score (activity score, 25-100; higher = stronger inhibition) result is “inactive”. For the compound `COc1ccc(NCc2nnc(SCc3ccccc3)n2-c2ccc(OC)cc2)cc1`, the normalized B-score (activity score, 25-100; higher = stronger inhibition) entry was “inactive”. On to `Cc1ccc(S(=O)(=O)N[C@@H](Cc2ccccc2)C(=O)N2CCC(C(=O)N[C@H](C(=O)O)C(C)O)CC2)cc1` (some centres undefined), for which the normalized B-score (activity score, 25-100; higher = stronger inhibition) result was “inactive”. Consider `COc1cc(NC(=O)C2=CC(c3ccc(C)cc3)=NS(=O)(=O)N2C)cc(OC)c1OC`, for which the normalized B-score (activity score, 25-100; higher = stronger inhibition) result is “inactive”. The entry for `COc1cc(C)c(C(C)C)cc1S(=O)(=O)n1ccnc1` is “inactive”; for `CC(=O)N/N=C(\C)c1ccc(Br)cc1Br` it is “inactive”. For `Cc1cc(C(=O)NC2CCCc3c2cnn3-c2cccc(C)c2C)c(C)o1` (centres undefined) the value was “inactive”; for `N#Cc1c(-c2ccc(F)cc2)nc(-c2ccccc2)[nH]c1=O`, “inactive”; for `COc1ccccc1CNC(=O)CSc1nc(=O)n(Cc2ccncc2)c2c1CCC2`, “inactive”. For `C=CCOc1ccc(/C=C/C(=O)OC(C)C(=O)Nc2ccc(NC(C)=O)cc2)cc1` (centres undefined) the value was “inactive”; for `CCn1nccc1C(=O)Nc1ccc(S(=O)(=O)NC23CC4CC(CC(C4)C2)C3)cc1`, 25 (active). Regarding `COCCn1c(Cc2cccn2C)nnc1SCC(=O)Nc1nccs1`, the normalized B-score (activity score, 25-100; higher = stronger inhibition) result was “inactive”.

As to `Cc1ccccc1NC(=O)Nc1ccccc1N1CCCCC1`, the normalized B-score (activity score, 25-100; higher = stronger inhibition) entry was “inactive”. For `Cc1cccc(N=C2SC(C)CN2C(=O)CN2C(=O)NC3(CCCC3)C2=O)c1` (centres undefined) the value was “inactive”; for `CCOc1ccc(S(=O)(=O)N2CCCC(C(=O)N3CCC(C(N)=O)CC3)C2)cc1Cl` (centres undefined), “inactive”; for `Cc1ccc(-c2csc(-c3c[nH]c4ccccc34)n2)cc1`, 100 (active). As to `Cc1ccc(-c2nn(C(C)(C)C)c3ncnc(N)c23)cc1`, the normalized B-score (activity score, 25-100; higher = stronger inhibition) result is “inactive”.

For the compound `O=S(=O)(c1ccc(Br)cc1)c1nc(-c2ccccc2)oc1NCc1cccnc1`, the normalized B-score (activity score, 25-100; higher = stronger inhibition) entry was “inactive”. The figure for `Cc1cccc(-n2c(SCC(N)=O)nc3c(c2=O)C2(CCCCC2)Cc2ccccc2-3)c1` is 100 (active); for `Cc1ccc(Cc2nnc(SCC(=O)Nc3ccc(C)cc3C)[nH]c2=O)cc1` it is “inactive”; for `Cc1ccc(N2C(=O)S/C(=C/c3cn(C)c4ccccc34)C2=O)cc1` it is 25 (active). Turning to `CN(c1ccccc1)S(=O)(=O)c1ccc(Cl)c(C(=O)OCC(N)=O)c1`, the normalized B-score (activity score, 25-100; higher = stronger inhibition) entry was “inactive”.

As for `CCC(C)(C)c1ccc(OCC(=O)N(C)C)c(C(C)(C)CC)c1`, the normalized B-score (activity score, 25-100; higher = stronger inhibition) is 100 (active). As for `COc1ccc(CCNC(=O)C2CCCN2C(=O)Nc2ccccc2)cc1OC` (centres undefined), the normalized B-score (activity score, 25-100; higher = stronger inhibition) result was “inactive”. The figure for `COC(=O)c1ccc(COC(=O)c2c(C)nn(Cc3ccccc3Cl)c2Cl)o1` is 25 (active). The entry for `CC1CCN(C(=O)CN(c2ccc(Oc3ccccc3)cc2)S(C)(=O)=O)CC1` is “inactive”; for `O=C(CSC(=S)N1CCCCC1)c1c(F)cccc1F` it is “inactive”; for `O=C(Nc1ncc([N+](=O)[O-])s1)C1COc2ccccc2O1` (centres undefined) it is 25 (active).

Consider `CCN1CCCC1CNC(=O)Cn1cnc2ccc(S(=O)(=O)N3CCC(C)CC3)cc2c1=O` (centres undefined), for which the normalized B-score (activity score, 25-100; higher = stronger inhibition) is 25 (active). The entry for `CCCc1ccc(-c2csc(NC(=O)Cc3cccs3)n2)cc1` is “inactive”; for `COc1ccc(CCNc2cc(C)nc3c(-c4ccc(Cl)cc4)c(C)nn23)cc1OC` it is “inactive”. For `NS(=O)(=O)c1ccc(N=Cc2ccc(Br)s2)cc1` the value was “inactive”. In the case of `COc1ccc(CCNC(=O)c2ccccc2OCc2ccccc2)cc1`, the normalized B-score (activity score, 25-100; higher = stronger inhibition) result was “inactive”. As for `O=C(Nc1nnc(S(=O)(=O)N2CCCCCC2)s1)c1cccc(Br)c1`, the normalized B-score (activity score, 25-100; higher = stronger inhibition) entry is “inactive”. The figure for `CC(=N\NC(=O)c1cc(Br)ccc1O)/C(=N/O)C(=O)Nc1ccccc1` is 25 (active).

On to `O=C(NNC(=S)NCc1ccco1)C(c1ccccc1)c1ccccc1`, for which the normalized B-score (activity score, 25-100; higher = stronger inhibition) result is “inactive”.

Turning to `COc1ccc(/C=C2/SC(=O)N(CCCCCC(=O)Nc3ccccc3C(=O)O)C2=S)cc1`, the normalized B-score (activity score, 25-100; higher = stronger inhibition) was 100 (active).
